# Results reported in PubChem BioAssay (NCI).
# This is part of a sample that, as a whole, favours compounds with a hit. Of some 79,000 tested, about 15% had one in any assay. A number with no mark means an inactive call. The source made the active and inactive calls. No stated cut-off is given here; in the data, active means growth inhibition above about 70%; inactive means the rest.
# How the values were obtained:
# [1] = NCI Yeast Anticancer Drug Screen. Data for the wt1 strain (AID 149);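 further: 0% = growth of vehicle-treated wt1 cultures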; settings: S. cerevisiae wt1 strain (SPY 50644) growth inhibition, hits give high values
# In short: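 Each compound is tested on wt1 yeast and the loss of growth versus vehicle gives the inhibition value.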
# [2] = NCI Yeast Anticancer Drug Screen. Data for the rad50EPP+ strain (AID 151);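 further: 0% = growth of vehicle-treated control cultures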; settings: S. cerevisiae rad50 mutant strain, hits give high values
# In short: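 Strain rad50EPP+; compound exposure; % growth inhibition vs vehicle.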
# [3] = NCI Yeast Anticancer Drug Screen. Data for the mgt1 strain (AID 153); settings: S. cerevisiae mgt1 mutant growth inhibition, hits give high values
# In short: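 Read-out: yeast growth inhibition vs vehicle control. Strain mgt1, drawn from a panel altered in DNA damage repair or cell cycle control.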
# [4] = NCI Yeast Anticancer Drug Screen. Data for the rad50 strain (AID 155);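 further: 0% = growth of vehicle-only cultures of the same strain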; settings: S. cerevisiae rad50 strain growth inhibition, hits give high values
# In short: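 Vehicle-treated cultures provide the reference for the growth inhibition reported for compound-exposed, repair-deficient yeast.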
# [5] = NCI Yeast Anticancer Drug Screen. Data for the mec2-1 strain (AID 157); settings: S. cerevisiae mec2-1 strain, hits give high values
# In short: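 Cells of the genetically defined mec2-1 yeast strain are incubated with test compound. Inhibition of growth is calculated against vehicle-treated controls.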
# [6] = NCI Yeast Anticancer Drug Screen. Data for the rad14 strain (AID 159);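 further: 0% = growth of vehicle-treated control cultures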; settings: S. cerevisiae rad14 strain growth inhibition, hits give high values
# In short: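 Inhibition of growth is reported for a repair-deficient yeast mutant following compound treatment, calculated relative to cultures that received vehicle.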
# [7] = NCI Yeast Anticancer Drug Screen. Data for the sgs1 mgt1 strain (AID 161);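 further: 0% = growth of cultures given vehicle only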; settings: S. cerevisiae sgs1 mgt1 strain, hits give high values
# In short: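 Inhibition of yeast growth, normalised to vehicle-treated controls, is reported for a strain bearing genetic alterations in DNA damage repair.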
# [8] = NCI Yeast Anticancer Drug Screen. Data for the CLN2oe strain (AID 163);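 further: 0% = growth of vehicle-only control cultures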; settings: S. cerevisiae CLN2oe strain, hits give high values
# In short: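 Strain altered in cell-cycle control, incubated with compound; growth compared to solvent-treated controls.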
# [9] = NCI Yeast Anticancer Drug Screen. Data for the cln2 rad14 strain (AID 165);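 further: 0% = growth equal to vehicle treated cultures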; settings: S. cerevisiae cln2 rad14 strain, hits give high values
# In short: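 The screen exposed genetically defined yeast (cln2 rad14) to test compounds and scored growth inhibition relative to vehicle-treated controls.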
# [10] = NCI Yeast Anticancer Drug Screen. Data for the bub3 strain (AID 167); settings: S. cerevisiae bub3 mutant strain, hits give high values
# In short: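 Mutant yeast screening strain plus compound; vehicle-treated cultures serve as the 0% inhibition reference.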
# [11] = NCI Yeast Anticancer Drug Screen. Data for the wt2 strain (AID 169); settings: S. cerevisiae wt2 strain growth inhibition, hits give high values
# In short: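 Steps: yeast strain treated with compound; growth recorded; inhibition calculated relative to cultures given vehicle alone.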
# [12] = NCI Yeast Anticancer Drug Screen. Data for the mlh1 strain (AID 171);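 further: 0% = growth of vehicle-treated control cultures of the same strain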; settings: S. cerevisiae mlh1 strain growth inhibition, hits give high values
# In short: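 Yeast screen: mutant strain plus compound, growth scored against vehicle control wells.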
# [13] = NCI Yeast Anticancer Drug Screen. Data for the sgs1 strain (AID 173);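 further: 0% = growth of vehicle-only control cultures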; settings: S. cerevisiae sgs1 mutant, hits give high values
# In short: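 Inhibition of yeast growth served as the measure. The mutant strain was treated with each compound, and growth was normalised to cultures receiving vehicle alone.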
# [14] = NCI Yeast Anticancer Drug Screen. Data for the mlh1 rad18 strain (AID 175); settings: S. cerevisiae mlh1 rad18 strain growth inhibition, hits give high values
# In short: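 Compound-treated yeast growth, normalised to vehicle controls. Strain bears defined DNA repair mutations.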
# [15] = NCI Yeast Anticancer Drug Screen. Data for the rad18 strain (AID 177); settings: S. cerevisiae rad18 mutant growth inhibition, hits give high values
# In short: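 Inhibition values reflect reduced yeast growth compared with vehicle-treated controls, using a strain engineered with a DNA damage repair defect.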
# [16] = at 5.0 µM (retest, dose inferred, filed as 0.5)
# [17] = at 50.0 µM (retest, dose inferred, filed as 5.0)
smiles,measurement,setting,value
CCCCCC(=O)C(C)(c1nc2n(c1O)/C(=N/C(=O)Nc1ccc(Cl)cc1)N=N2)c1nc2n(c1O)/C(=N/C(=O)Nc1ccc(Cl)cc1)N=N2,growth inhibition,[1]; at 1.2 µM,3%
same,growth inhibition,[1]; at 3.7 µM,-4%
same,growth inhibition,[1]; at 11.0 µM,-3%
same,growth inhibition,[1]; at 33.0 µM,1%
same,growth inhibition,[1]; at 100.0 µM,18%
same,growth inhibition,[2]; at 1.2 µM,8%
same,growth inhibition,[2]; at 3.7 µM,16%
same,growth inhibition,[2]; at 11.0 µM,32%
same,growth inhibition,[2]; at 33.0 µM,60%
same,growth inhibition,[2]; at 100.0 µM,79% (active)
same,growth inhibition,[3]; at 1.2 µM,2%
same,growth inhibition,[3]; at 3.7 µM,4%
same,growth inhibition,[3]; at 11.0 µM,-5%
same,growth inhibition,[3]; at 33.0 µM,9%
same,growth inhibition,[3]; at 100.0 µM,57%
same,growth inhibition,[4]; at 1.2 µM,6%
same,growth inhibition,[4]; at 3.7 µM,0%
same,growth inhibition,[4]; [16],-7%
same,growth inhibition,[4]; at 11.0 µM,6%
same,growth inhibition,[4]; at 33.0 µM,24%
same,growth inhibition,[4]; [17],14%
same,growth inhibition,[4]; at 50.0 µM,-11.6%
same,growth inhibition,[4]; at 100.0 µM,44%
same,growth inhibition,[5]; at 1.2 µM,-3%
same,growth inhibition,[5]; at 3.7 µM,-1%
same,growth inhibition,[5]; [16],20%
same,growth inhibition,[5]; at 11.0 µM,2%
same,growth inhibition,[5]; at 33.0 µM,8%
same,growth inhibition,[5]; [17],41%
same,growth inhibition,[5]; at 50.0 µM,-11.2%
same,growth inhibition,[5]; at 100.0 µM,30%
same,growth inhibition,[6]; at 1.2 µM,-1%
same,growth inhibition,[6]; at 3.7 µM,2%
same,growth inhibition,[6]; at 11.0 µM,-2%
same,growth inhibition,[6]; at 33.0 µM,4%
same,growth inhibition,[6]; at 100.0 µM,50%
same,growth inhibition,[7]; [16],12%
same,growth inhibition,[7]; [17],64%
same,growth inhibition,[7]; at 50.0 µM,-5.1%
same,growth inhibition,[8]; at 1.2 µM,-5%
same,growth inhibition,[8]; at 3.7 µM,-8%
same,growth inhibition,[8]; at 11.0 µM,-5%
same,growth inhibition,[8]; at 33.0 µM,2%
same,growth inhibition,[8]; at 100.0 µM,27%
same,growth inhibition,[9]; [16],-27%
same,growth inhibition,[9]; [17],3%
same,growth inhibition,[9]; at 50.0 µM,-23.3%
same,growth inhibition,[10]; at 1.2 µM,-6%
same,growth inhibition,[10]; at 3.7 µM,-9%
same,growth inhibition,[10]; [16],-42%
same,growth inhibition,[10]; at 11.0 µM,-8%
same,growth inhibition,[10]; at 33.0 µM,-1%
same,growth inhibition,[10]; [17],38%
same,growth inhibition,[10]; at 50.0 µM,98.2% (active)
same,growth inhibition,[10]; at 100.0 µM,20%
same,growth inhibition,[11]; at 1.2 µM,-1%
same,growth inhibition,[11]; at 3.7 µM,-1%
same,growth inhibition,[11]; at 11.0 µM,4%
same,growth inhibition,[11]; at 33.0 µM,19%
same,growth inhibition,[11]; at 100.0 µM,45%
same,growth inhibition,[12]; at 1.2 µM,-4%
same,growth inhibition,[12]; at 3.7 µM,-1%
same,growth inhibition,[12]; at 11.0 µM,6%
same,growth inhibition,[12]; at 33.0 µM,22%
same,growth inhibition,[12]; at 100.0 µM,59%
same,growth inhibition,[13]; at 1.2 µM,2%
same,growth inhibition,[13]; at 3.7 µM,1%
same,growth inhibition,[13]; at 11.0 µM,6%
same,growth inhibition,[13]; at 33.0 µM,25%
same,growth inhibition,[13]; at 100.0 µM,54%
same,growth inhibition,[14]; [16],-26%
same,growth inhibition,[14]; [17],55%
same,growth inhibition,[14]; at 50.0 µM,7%
same,growth inhibition,[15]; at 1.2 µM,-1%
same,growth inhibition,[15]; at 3.7 µM,7%
same,growth inhibition,[15]; at 11.0 µM,9%
same,growth inhibition,[15]; at 33.0 µM,21%
same,growth inhibition,[15]; at 100.0 µM,51%
